Each structure is given as a SMILES string. Results filed as inconclusive are left out. The source made the active and inactive calls. Unless noted, the call rests on the fitted dose curve; in most records, active means well fitted curve in the direction sought with a large enough effect; inconclusive means small, poorly fitted or top-dose-only effect, or another doubt; inactive means no such curve, though single readings can be large; an effect the other way counts as inactive or inconclusive.

The values below come from PubChem BioAssay (NCATS).

Assay [1] is described as follows: qHTS for differential inhibitors of proliferation of Plasmodium falciparum line Dd2 (AID 1882). Further: nearly all actives have a fitted effect of over 65% in size. Further: potency means the concentration at half of the fitted maximal effect. To be noted: Potency: Plasmodium falciparum Dd2 proliferation inhibition. The gist of the method:
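Dd2-infected erythrocytes (0.3% parasitemia, 2.5% hematocrit final) incubated with compound 72 h at 37 C, 5% CO2; lysed with saponin/Triton buffer containing SYBR Green I, incubated overnight in the dark, then read by fluorescence (485/535 nm). Normalized to 0.29 uM artemisinin and DMSO.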
Background: qHTS replaces the single test concentration by a dilution series.

Assay [2] can be described thus: qHTS for differential inhibitors of proliferation of Plasmodium falciparum line W2 (AID 1883).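 Further: parasites grown with compound for 72 h before lysis and staining.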 Further: potency means the concentration at half of the fitted maximal effect. To be noted: Potency: Plasmodium falciparum W2 proliferation inhibition.
Assay [3] concerns the target Ferritin light chain (Equus caballus) (UniProt P02791). As to the kind of experiment: qHTS Validation Assay for Identification of Novel General Anesthetics (AID 2323). Further: series mostly up to about 77 µM. A digest of the protocol: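 Horse-spleen apoferritin (10 uM) in PBS with 50% saturated 1-aminoanthracene; compounds pin-transferred, 10 min at room temperature. Fluorescence read at 380/535 nm, normalized to free 1-AMA and 1-AMA/apoferritin values; four-parameter Hill fit.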

The target in assay [4] is ATP-dependent DNA helicase Q1 (Homo sapiens) (UniProt P46063). As to the kind of experiment: qHTS Validation Assay for Inhibitors of RecQ-Like Dna Helicase 1 (RECQ1) (AID 2353). The gist of the method: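 50 nM RECQ1T1 preincubated 15 min with compound in Tris pH 8.0 buffer with MgCl2, DTT, Tween-20 and 2.5 ug/ml poly(dI-dC); started with 200 nM TAMRA/BHQ-2 forked duplex and 2 mM ATP. Unwinding read as fluorescence (525/598 nm), two reads 2 h apart.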
Sequence of ATP-dependent DNA helicase Q1 (Homo sapiens) (P46063 whole entry, looked up): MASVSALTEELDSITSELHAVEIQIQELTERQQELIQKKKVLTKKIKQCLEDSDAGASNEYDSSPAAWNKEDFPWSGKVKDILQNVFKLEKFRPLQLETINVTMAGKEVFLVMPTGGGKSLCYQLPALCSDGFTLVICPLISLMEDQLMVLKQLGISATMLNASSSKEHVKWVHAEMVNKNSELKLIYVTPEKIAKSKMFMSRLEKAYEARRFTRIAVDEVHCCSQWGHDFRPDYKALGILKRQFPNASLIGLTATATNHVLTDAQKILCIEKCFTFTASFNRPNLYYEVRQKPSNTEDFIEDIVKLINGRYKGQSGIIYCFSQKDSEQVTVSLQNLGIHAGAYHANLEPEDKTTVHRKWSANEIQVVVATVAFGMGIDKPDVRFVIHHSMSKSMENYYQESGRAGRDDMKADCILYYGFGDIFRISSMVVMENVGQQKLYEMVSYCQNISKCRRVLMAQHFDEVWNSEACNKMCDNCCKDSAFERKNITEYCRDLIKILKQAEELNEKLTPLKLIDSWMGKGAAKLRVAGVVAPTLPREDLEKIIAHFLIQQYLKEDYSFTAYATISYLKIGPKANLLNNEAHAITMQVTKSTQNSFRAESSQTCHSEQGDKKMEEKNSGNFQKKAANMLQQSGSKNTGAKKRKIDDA

A short description of assay [5]: Cytometric Cell-Based qHTS for Inhibitors of the mTORC1 Signaling Pathway in MEF (Tsc2-/-, p53-/-) Cells (AID 2660).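 Further: percent of cells above a phospho-rpS6 to PI ratio cutoff in each well; series mostly up to about 38 µM.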 A digest of the protocol:
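Immunofluorescence qHTS of rpS6 Ser235/236 phosphorylation: MEFs (Tsc2-/-, p53-/-) treated 24 h, 37 C, in DMEM + 10% FBS. Alexa-488 signal normalized to PI count, referenced to rapamycin (7.5 nM) and DMSO; PI cell number recorded for viability.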

Assay [6] can be described thus: High Content Imaging Cell-Based qHTS for Inhibitors of the mTORC1 Signaling Pathway in MEF (Tsc2-/-, p53-/-) Cells (AID 2666).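 Further: percent of cells scored positive for phospho-rpS6 Ser235/236 immunostaining by imaging.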 A digest of the protocol:
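Phospho-rpS6 (Ser235/236) immunofluorescence, normalized and scored as % positive cells using rapamycin and DMSO controls, was read in empty-vector Tsc2-/-, p53-/- MEFs after 24 h compound exposure at 37 C; propidium iodide counted cells.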

The nature of assay [7]: High Content Imaging Cell-Based qHTS for Inhibitors of the mTORC1 Signaling Pathway in MEF Cells (AID 2667).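 Further: Tsc2-/- p53-/- MEFs stably re-expressing wild-type Tsc2 exposed 24 h; series mostly up to about 38 µM.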 The gist of the method:
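WT MEFs (Tsc2-/-, p53-/- re-expressing Tsc2), in DMEM + 10% FBS, were treated with compound for 24 h at 37 C. Cells were then fixed and stained for phospho-rpS6 Ser235/236 with propidium iodide as cell count. Values are % positive cells, with thresholds set against rapamycin-treated cells.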

A short description of assay [8]: Cytometry Cell-Based qHTS for Inhibitors of the mTORC1 Signaling Pathway in MEF cells (AID 2668).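 Further: Tsc2-/- p53-/- mouse embryonic fibroblasts stably re-expressing wild-type Tsc2; percent cells positive for phospho-rpS6 Ser235/236 relative to propidium iodide stain; series mostly up to about 38 µM.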 The gist of the method: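 MEFs (Tsc2-/-, p53-/- stably expressing WT Tsc2) treated 24 h at 37 degree Celsius, fixed, stained with Alexa-488 anti-phospho-rpS6 Ser235/236 and propidium iodide; Acumen laser scanning. Reported as % positive cells, phospho-S6 normalized to PI.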

In assay [9] the target is Ubiquitin carboxyl-terminal hydrolase 2 (Homo sapiens) (UniProt O75604). As to the kind of experiment: qHTS Validation Assay for Inhibitors of Ubiquitin-specific Protease USP2a Using CHOP2 as the Reporter (AID 463106). The gist of the method: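 USP2 core (10 nM final) was preincubated with compound 30 min at RT in pH 8.0 Tris/CaCl2/beta-ME/CHAPS buffer. Ub-CHOP2 and reporter substrate (25 nM final each) were then added, with fluorescence (Ex 485/Em 531) read after 60 min. Data were normalized to NEM full inhibition and fitted to concentration-response curves.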
Sequence of Ubiquitin carboxyl-terminal hydrolase 2 (Homo sapiens) (O75604 whole entry, looked up): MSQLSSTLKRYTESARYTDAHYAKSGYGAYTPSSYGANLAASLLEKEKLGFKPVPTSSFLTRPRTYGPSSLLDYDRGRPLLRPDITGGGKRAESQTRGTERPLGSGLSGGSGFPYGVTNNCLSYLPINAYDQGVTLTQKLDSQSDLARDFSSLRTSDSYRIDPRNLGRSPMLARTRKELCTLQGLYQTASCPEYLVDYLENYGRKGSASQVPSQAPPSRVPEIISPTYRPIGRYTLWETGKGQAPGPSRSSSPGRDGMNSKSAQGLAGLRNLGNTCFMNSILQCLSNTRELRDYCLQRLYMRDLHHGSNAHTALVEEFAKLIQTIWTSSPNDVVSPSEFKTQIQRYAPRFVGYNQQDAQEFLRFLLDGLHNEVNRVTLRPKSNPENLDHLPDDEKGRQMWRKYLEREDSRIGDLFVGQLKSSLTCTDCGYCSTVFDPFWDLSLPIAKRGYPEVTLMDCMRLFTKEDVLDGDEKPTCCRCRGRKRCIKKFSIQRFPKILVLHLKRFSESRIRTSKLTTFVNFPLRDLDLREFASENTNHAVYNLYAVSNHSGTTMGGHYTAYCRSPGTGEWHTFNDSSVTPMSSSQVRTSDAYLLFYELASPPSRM

Assay [10] concerns the target DNA polymerase III PolC-type (Bacillus subtilis (strain 168)) (UniProt P13267). As to the kind of experiment: qHTS Validation Assay for the Inhibitors of DNA Replication in Gram-Positive Bacteria (AID 485295).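 Further: PicoGreen fluorescence of double-stranded DNA made on primed circular M13 template; series mostly up to about 57 µM.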 A digest of the protocol:
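Reconstituted B. subtilis Pol III holoenzyme (PolC, beta clamp, SSB, primase) preincubated with compound, then M13Gori single-stranded circular template with dNTPs/NTPs added; room temperature reaction. Stopped with EDTA/PicoGreen; dsDNA fluorescence read, EDTA as full-inhibition control.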

The target of assay [11] is Tumor susceptibility gene 101 protein (Homo sapiens) (UniProt Q99816). As to the kind of experiment: qHTS Validation Assay for Iinhibitors of HIV-1 Budding by Blocking the Interaction of PTAP/TSG101 (AID 485342; calls by dose curve). The gist of the method:
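Tsg101 binding domain (10 uM) with FITC-labeled PTAP peptide (50 nM) in HEPES pH 7.5 buffer, 20 min at r.t. with compounds. Binding measured by fluorescence polarization.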

The nature of assay [12]: qHTS Validation Assay to Find Inhibitors of Chronic Active B-Cell Receptor Signaling (AID 485345; active means well fitted curve in the direction sought with a large enough effect in the main read-out, with a control signal flat, not every such curve was filed as active). A digest of the protocol: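 TMD8 ABC-DLBCL cells stably carrying doxycycline-inducible IkappaBalpha–green luciferase fusion plus unfused red luciferase; compounds 46 uM to 3 nM, 4 h at 37C with doxycycline. Corrected green/red luminescence ratio normalized to 10 uM MG-132 and basal cell wells; curves fitted.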

Assay [13] concerns the target Beta-2 adrenergic receptor (Homo sapiens) (UniProt P07550). Description: qHTS validation assay of beta-arrestin-biased ligands of beta2-adrenergic receptor (AID 485366). A digest of the protocol: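 Arrestin-recruitment (Tango) reporter: ligand-bound beta2-AR recruits beta-arrestin, releasing tTA, which upregulates luciferase. Titrations of up to 46 microM incubated 18 hr at 37 degrees C before luminescent readout.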

A short description of assay [14]: qHTS for differential inhibitors of proliferation of Plasmodium falciparum line HB3 (AID 1886).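 Further: parasites grown with compound for 72 h before SYBR Green readout.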 To be noted: Potency: Plasmodium falciparum HB3 proliferation inhibition.
Assay [15] in a line: qHTS Assay for Modulators of Human Peripheral Myelin Protein 22 (PMP22) Expression/Activity (AID 1967; active means well fitted curve in the direction sought with a large enough effect in the signal ratio; the % refers to the signal ratio). A digest of the protocol:
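Mouse MSC80 Schwann cells carrying Pmp22 promoter–green click beetle luciferase plus EF-alpha–red luciferase control, dosed 24 h at 37 °C. Dual-filter luminescence, overlap-corrected; %Activity from green/red ratio normalised to untreated cells, concentration-response curves fitted.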

Assay [16] deals with RecQ-like DNA helicase BLM (Homo sapiens) (UniProt P54132). Description: qHTS Validation Assay for Inhibitors of Bloom's syndrome helicase (BLM) (AID 2364). A digest of the protocol:
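50 nM BLM preincubated 15 min at room temperature with compound in pH 8.0 Tris buffer containing 2.5 ug/ml poly(dI-dC); started with 200 nM TAMRA/BHQ-2 forked duplex and 2 mM ATP (final). Unwinding read as TAMRA fluorescence increase, two reads 2 h apart.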

Assay [17] can be described thus: Validation screen for small molecules that induce DNA re-replication in MCF 10A normal breast cells (AID 463097). Further: nearly all actives have a fitted effect of over 60% in size. A digest of the protocol: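 MCF 10A cells exposed to compound 48 hr at 37 C, 5% CO2, then Hoechst-stained 40 min. Laser-scanning imaging of nuclear DNA content (405 nm ex, 500-530 nm em); re-replication scored as rise in nuclei with elevated fluorescence intensity.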

Sequence of RecQ-like DNA helicase BLM (Homo sapiens) (P54132 whole entry, looked up): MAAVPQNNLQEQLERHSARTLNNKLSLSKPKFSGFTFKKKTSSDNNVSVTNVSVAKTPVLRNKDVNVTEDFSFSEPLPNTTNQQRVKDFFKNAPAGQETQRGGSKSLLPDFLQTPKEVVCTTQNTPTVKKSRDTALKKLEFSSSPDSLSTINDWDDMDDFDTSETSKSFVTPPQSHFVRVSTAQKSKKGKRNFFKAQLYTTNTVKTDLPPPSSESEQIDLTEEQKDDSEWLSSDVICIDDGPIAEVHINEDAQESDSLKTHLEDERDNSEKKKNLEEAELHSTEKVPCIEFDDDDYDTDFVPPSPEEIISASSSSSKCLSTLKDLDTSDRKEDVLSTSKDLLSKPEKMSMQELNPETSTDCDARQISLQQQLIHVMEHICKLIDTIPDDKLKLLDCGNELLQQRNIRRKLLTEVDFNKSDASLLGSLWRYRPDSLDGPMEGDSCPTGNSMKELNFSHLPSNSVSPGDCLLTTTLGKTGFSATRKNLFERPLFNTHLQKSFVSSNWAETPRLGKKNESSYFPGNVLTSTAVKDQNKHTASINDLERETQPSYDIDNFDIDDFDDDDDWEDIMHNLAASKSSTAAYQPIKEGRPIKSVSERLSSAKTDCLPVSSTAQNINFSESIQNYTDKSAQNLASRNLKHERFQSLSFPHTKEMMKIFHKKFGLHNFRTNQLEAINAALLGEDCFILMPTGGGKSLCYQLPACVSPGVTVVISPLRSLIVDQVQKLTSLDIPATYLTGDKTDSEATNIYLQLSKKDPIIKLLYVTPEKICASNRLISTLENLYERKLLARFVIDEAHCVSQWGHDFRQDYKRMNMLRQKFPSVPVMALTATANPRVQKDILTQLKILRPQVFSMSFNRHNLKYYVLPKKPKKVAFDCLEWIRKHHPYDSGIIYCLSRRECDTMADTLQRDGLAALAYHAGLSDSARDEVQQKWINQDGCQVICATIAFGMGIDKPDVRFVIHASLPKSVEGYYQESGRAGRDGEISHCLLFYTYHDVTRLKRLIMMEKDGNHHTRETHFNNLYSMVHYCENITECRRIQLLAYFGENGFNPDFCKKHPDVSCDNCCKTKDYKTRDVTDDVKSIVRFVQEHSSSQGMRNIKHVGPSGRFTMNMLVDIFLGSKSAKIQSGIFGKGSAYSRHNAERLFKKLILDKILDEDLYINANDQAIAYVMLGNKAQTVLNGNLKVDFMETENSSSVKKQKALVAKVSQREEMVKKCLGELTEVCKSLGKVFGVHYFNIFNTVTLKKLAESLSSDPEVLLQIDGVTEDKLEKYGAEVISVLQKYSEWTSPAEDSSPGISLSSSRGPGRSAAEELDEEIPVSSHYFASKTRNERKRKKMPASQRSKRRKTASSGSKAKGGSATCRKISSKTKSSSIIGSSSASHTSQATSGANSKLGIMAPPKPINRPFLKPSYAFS
Sequence of DNA polymerase III PolC-type (Bacillus subtilis (strain 168)) (P13267 whole entry, looked up): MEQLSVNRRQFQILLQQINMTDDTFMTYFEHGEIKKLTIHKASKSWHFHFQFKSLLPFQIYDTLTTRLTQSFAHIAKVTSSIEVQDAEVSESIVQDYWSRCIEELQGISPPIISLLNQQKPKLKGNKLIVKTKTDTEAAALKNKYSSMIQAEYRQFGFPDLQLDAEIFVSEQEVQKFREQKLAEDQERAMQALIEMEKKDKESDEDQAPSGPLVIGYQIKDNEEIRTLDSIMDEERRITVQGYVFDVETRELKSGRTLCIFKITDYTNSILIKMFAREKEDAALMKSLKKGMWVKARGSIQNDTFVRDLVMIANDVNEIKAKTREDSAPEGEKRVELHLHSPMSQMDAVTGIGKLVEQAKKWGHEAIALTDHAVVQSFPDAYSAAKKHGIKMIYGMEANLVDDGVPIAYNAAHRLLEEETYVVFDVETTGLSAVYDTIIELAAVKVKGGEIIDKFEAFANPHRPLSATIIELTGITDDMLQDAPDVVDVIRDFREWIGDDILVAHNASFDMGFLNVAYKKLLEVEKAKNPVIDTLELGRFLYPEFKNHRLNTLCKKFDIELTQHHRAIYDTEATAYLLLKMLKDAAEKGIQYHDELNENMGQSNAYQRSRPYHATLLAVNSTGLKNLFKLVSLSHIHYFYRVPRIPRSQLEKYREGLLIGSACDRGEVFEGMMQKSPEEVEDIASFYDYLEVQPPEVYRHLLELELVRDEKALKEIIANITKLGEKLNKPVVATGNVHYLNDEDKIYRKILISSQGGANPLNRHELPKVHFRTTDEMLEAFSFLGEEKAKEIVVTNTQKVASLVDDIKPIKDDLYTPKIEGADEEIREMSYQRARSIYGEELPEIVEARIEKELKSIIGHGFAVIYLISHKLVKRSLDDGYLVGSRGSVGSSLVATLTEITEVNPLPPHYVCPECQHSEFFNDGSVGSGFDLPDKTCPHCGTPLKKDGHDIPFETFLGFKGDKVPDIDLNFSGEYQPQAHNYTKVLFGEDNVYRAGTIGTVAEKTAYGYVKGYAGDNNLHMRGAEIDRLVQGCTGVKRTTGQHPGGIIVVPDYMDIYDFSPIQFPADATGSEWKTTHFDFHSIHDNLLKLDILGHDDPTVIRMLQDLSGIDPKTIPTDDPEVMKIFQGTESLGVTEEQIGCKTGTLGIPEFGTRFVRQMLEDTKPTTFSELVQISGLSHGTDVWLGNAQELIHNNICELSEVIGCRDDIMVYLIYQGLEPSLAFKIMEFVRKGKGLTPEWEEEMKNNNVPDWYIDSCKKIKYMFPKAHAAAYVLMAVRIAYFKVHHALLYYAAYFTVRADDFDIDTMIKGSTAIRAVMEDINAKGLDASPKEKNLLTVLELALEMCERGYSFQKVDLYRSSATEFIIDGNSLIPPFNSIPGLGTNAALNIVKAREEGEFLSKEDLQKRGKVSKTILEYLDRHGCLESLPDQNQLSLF
Sequence of Ferritin light chain (Equus caballus) (P02791 2-175 limits assumed): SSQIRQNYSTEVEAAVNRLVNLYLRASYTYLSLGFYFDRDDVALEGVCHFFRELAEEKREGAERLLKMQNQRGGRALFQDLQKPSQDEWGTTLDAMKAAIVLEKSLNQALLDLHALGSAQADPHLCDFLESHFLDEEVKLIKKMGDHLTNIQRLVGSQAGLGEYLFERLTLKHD
Sequence of Beta-2 adrenergic receptor (Homo sapiens) (P07550 whole entry, looked up): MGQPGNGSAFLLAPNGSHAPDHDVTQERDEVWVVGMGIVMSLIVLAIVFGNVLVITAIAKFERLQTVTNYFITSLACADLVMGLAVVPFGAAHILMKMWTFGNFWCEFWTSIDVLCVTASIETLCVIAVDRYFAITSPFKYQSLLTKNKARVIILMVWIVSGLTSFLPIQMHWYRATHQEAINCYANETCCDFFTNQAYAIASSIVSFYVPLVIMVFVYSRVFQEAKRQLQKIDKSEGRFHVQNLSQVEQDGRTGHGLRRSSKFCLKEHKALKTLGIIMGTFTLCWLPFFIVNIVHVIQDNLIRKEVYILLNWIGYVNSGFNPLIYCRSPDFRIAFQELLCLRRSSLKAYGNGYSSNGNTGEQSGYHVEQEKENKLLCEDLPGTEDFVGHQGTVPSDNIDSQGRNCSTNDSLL

As for `O=S(=O)(c1cccc2c(Cl)cccc12)N1CCCNCC1`, the Potency was 4.47 µM (active) in assay [1] and 1.58 µM (active) in assay [2]. The Potency result in assay [3], in assay [4], in [6], in assay [7], in [8] and in assay [9] was “inactive” in each case. The Potency result in [10] is “inactive”. Moreover, the call in [5], in assay [11], in [12] and in [13] was inactive.
As for `CCCCOc1cc(CC2CNC(=O)N2)ccc1OC` (configuration not stated), the Potency entry in [1], in [14], in assay [3], in [4], in assay [16] and in assay [6] was “inactive” in each case. The Potency entry in assay [7], in assay [8], in assay [17], in [9] and in [10] was “inactive” each time. The result in [15], in [5] and in [11] was inactive.
For `CCCCCC[C@@H]([C@@H](C)O)n1cnc2c(N)ncnc21`, the Potency result in assay [1], in assay [14], in [3], in assay [4], in assay [6] and in [7] was “inactive” throughout. For the same molecule, the Potency entry in assay [8], in assay [17], in [9] and in assay [10] was “inactive” in each case. Further, the result in assay [15], in assay [5], in assay [11], in [12] and in [13] was inactive.
Consider `NCC(O)c1ccc(O)c(O)c1` (configuration not stated), for which the Potency result in [1], in [3], in assay [4], in assay [6], in [8] and in assay [17] was “inactive” in each case. Also, the Potency entry in assay [9] and in [10] was “inactive” throughout. Also, the Potency in [2] was 11.2 µM (active). In addition, the molecule was called inactive in assay [11], in assay [12] and in assay [13].
As to `C#CC(N)CCC(=O)O` (configuration not stated), the Potency entry in [1], in [14], in assay [4], in [16], in assay [6] and in assay [7] was “inactive” in each case. Besides, the Potency entry in [8], in assay [17], in [9] and in assay [10] was “inactive” throughout. Besides, the outcome in assay [15], in assay [5], in [11], in assay [12] and in [13] was inactive.
Turning to `CCCCCCCCCCCCCCC[C@H](O)[C@H](N)CO`, the Potency result in assay [1], in assay [4], in [6], in assay [9] and in assay [10] was “inactive” throughout. The Potency in [2] is 12.6 µM (active). For the same molecule, the molecule was called inactive in [5], in [11], in assay [12] and in assay [13].
For the molecule `Cc1nc(N=Nc2cc(S(=O)(=O)O)c3cc([N+](=O)[O-])cc(S(=O)(=O)O)c3c2)c(COP(=O)(O)O)c(C=O)c1O`, the Potency entry in assay [1], in [2], in assay [6], in [7], in assay [8] and in [17] was “inactive” in each case. In addition, the Potency entry in assay [9] is “inactive”. Further, the result in assay [15], in assay [5], in [11], in [12] and in [13] was inactive.
As to `O=C(O)c1ccccc1Nc1cccc(OCc2ccc3ccccc3n2)c1`, the Potency entry in assay [1], in [14], in assay [3], in assay [4], in [6] and in [7] was “inactive” throughout. Also, the Potency entry in assay [8], in [17], in assay [9] and in assay [10] was “inactive” throughout. Besides, the call in [5], in assay [11] and in assay [13] was inactive.
As for `Clc1nccc2c1ccc1ccccc12`, the Potency result in assay [1], in assay [14], in assay [3], in assay [4], in [16] and in [6] was “inactive” throughout. For the same molecule, the Potency entry in [8], in assay [17], in assay [9] and in [10] was “inactive” each time. Also, the result in [5], in assay [11] and in assay [12] was inactive.
